Screening results from PubChem.
CYP2C9 activ – activators of human CYP2C9; P11712; recombinant CYP2C9, luciferin-H conversion, luminescence; active compounds read high; factor 1 = untreated enzyme, 0 = blocked; activation factor at 5 µM; hit rate 1.4% among 96,000; AID 1024;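 active = activation factor of 2 or more for CYP2C9 at a 5 µM dose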
CYP2C19 activ – cytochrome P450 2C19 (human) activation; P33261; recombinant CYP2C19, luciferin-H EGE luminescence; active compounds read high; 0 = fully inhibited enzyme, 1 = untreated enzyme; activation factor at 5 µM; 96,000 tested, under 10 active; AID 1025;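 active = activation factor of at least 2 at 5 µM in the primary screen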
Target sequence (P33261 whole entry, looked up): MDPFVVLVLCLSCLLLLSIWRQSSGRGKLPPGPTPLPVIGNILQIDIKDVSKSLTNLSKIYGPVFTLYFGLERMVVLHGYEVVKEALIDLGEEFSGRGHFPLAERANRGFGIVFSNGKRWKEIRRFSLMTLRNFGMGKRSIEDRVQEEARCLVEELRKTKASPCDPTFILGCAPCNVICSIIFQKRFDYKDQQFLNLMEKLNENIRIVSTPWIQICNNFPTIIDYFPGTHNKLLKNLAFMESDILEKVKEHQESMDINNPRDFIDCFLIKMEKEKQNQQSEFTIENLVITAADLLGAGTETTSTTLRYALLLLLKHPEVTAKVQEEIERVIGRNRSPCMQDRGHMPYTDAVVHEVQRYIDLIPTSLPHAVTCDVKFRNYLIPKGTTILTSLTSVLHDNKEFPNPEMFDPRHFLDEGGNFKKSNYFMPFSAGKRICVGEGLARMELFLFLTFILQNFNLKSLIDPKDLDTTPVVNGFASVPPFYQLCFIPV
PostGolgi ctrl – growth of the yeast control strain, post-Golgi counter-screen. efflux-deficient yeast background strain, growth absorbance A615, 16 h. inhibition, % at 10 µM. hit rate 5% among 98,000. AID 738
PostGolgi yeast – growth inhibition of a yeast mutant, post-Golgi transport screen; post-Golgi transport phenotypic cell assay; inhibition, % at 10 µM; hit rate 0.9% among 98,000; AID 739;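 also: yeast cells grown in 1536-well plates; yeast grown about 18 h at 30C before absorbance read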
CYP2C9 inh – human CYP2C9 inhibition. hit rate 20% among 96,000. inhibition, % at 5 µM. P11712. CYP2C9 Supersomes, luciferin-H conversion, luminescence;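 active = blocking of liver enzyme CYP2C9 beyond about 50% at 5 µM, limit read from the data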
CYP2C19 inh – blocks human cytochrome P450 2C19. AID 778. inhibition, % at 5 µM. CYP2C19 Supersomes, luciferin-H EGE luminescence, 30 min. P33261. hit rate 21% among 96,000;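 active = CYP2C19 inhibition above a set limit at 5 µM in the primary screen, cut at about 50% in these data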
Hits are given with their value; n = inactive; x = no result given. Most compounds without a hit are left out; they make up all but 32% or so of the library. Rule as the data show it, unless noted: active = inhibition above about 30%; inactive = the rest.

SMILES | CYP2C9 activ | CYP2C19 activ | PostGolgi ctrl | PostGolgi yeast | CYP2C9 inh | CYP2C19 inh
COc1cc(NC(=O)c2cc(-c3cccnc3)nc3ccc(C)cc23)c(OC)cc1Cl | n | n | n | n | n | n
O=C(NC1CCCCC1)N1CCC(n2c(=O)[nH]c3ccccc32)CC1 | n | n | n | n | n | n
Cc1onc(-c2c(Cl)cccc2Cl)c1C(=O)Nc1ccc2c(c1)OCCO2 | n | n | n | n | 88.5 | 53.6
O=c1cc(-c2ccncc2)oc2ccccc12 | n | n | n | n | n | 86
CCSc1nnc(NC(=O)c2cc(C)nc3ccccc23)s1 | n | n | 39.1 | n | n | n
O=C(CSc1ncnc2c1oc1ccccc12)Nc1ccccc1C(F)(F)F | n | n | n | n | 84.8 | n
COc1ccccc1C(=O)NCC(=O)n1nc(C)cc1C | 3 | n | n | n | n | n
Cc1nc2sc(C(c3cccc(F)c3)N3CC(C)OC(C)C3)c(O)n2n1 (configuration not stated) | n | n | n | n | n | n
COC(=O)c1c(S(=O)(=O)NCc2ccccc2)sc(C(=O)O)c1C | n | n | n | n | 62 | n
CCOC(=O)c1sc(NS(=O)(=O)c2cc(C)ccc2C)nc1C | n | n | n | n | 94 | n
COc1cc(C(=O)N2CCCN(c3nc4cc(C)ccc4cc3C#N)CC2)cc(OC)c1OC | n | n | x | x | n | n
Cc1onc(-c2ccccc2Cl)c1C(=O)Nc1cccc(-c2cn3cccnc3n2)c1 | n | n | n | n | 84.8 | 61.5
COc1ccc(C2C(C(C)=O)=C(C)Nc3ncnn32)cc1OC (configuration not stated) | n | n | n | n | n | n
O=S(=O)(c1ccc(F)cc1)N1CCN(c2ccccc2)CC1 | n | n | n | n | n | n
COC(=O)C1=C(C)N(c2cc(Cl)cc(Cl)c2)C(=O)C1 | n | n | n | n | n | 62.4
CSc1cccc(NC(=O)CN(C2CCCCC2)S(C)(=O)=O)c1 | n | n | n | n | 71 | 59
O=C(COC(=O)c1ccccn1)Nc1cccc(Cl)c1Cl | n | n | n | n | n | 84.4
O=c1c2ccsc2ncn1Cc1cccc(C(F)(F)F)c1 | n | n | n | n | 53 | n
CCOc1cc(C2NC(=O)NC(C)=C2C(C)=O)cc(Cl)c1OCC(=O)O (configuration not stated) | n | n | n | n | n | n
O=C(NCc1ccco1)C(c1cccs1)N(C(=O)Cc1cccs1)c1ccccc1 (configuration not stated) | n | n | n | 38 | n | n
Cc1ccc(CC23CN4CCN(CC(C4)C2O)C3)c(C)c1 (configuration not stated) | n | n | n | n | n | n
Cc1csc2c(C#N)c(=O)c3c(n12)CCC3 | n | n | n | n | n | n
CN(C)S(=O)(=O)c1ccc(S(=O)(=O)N2CCN(CCC#N)CC2)cc1 | n | n | n | n | n | n
O=C(CCNc1cc(Cl)cc(Cl)c1)c1ccco1 | n | n | n | n | n | 60.9
COCCOC(=O)c1[nH]c2c(c1C)C(=O)CC(c1ccc(N(C)C)cc1)C2 (configuration not stated) | n | n | n | n | 93.2 | 88.2
SMILES | CYP2C9 activ | CYP2C19 activ | PostGolgi ctrl | PostGolgi yeast | CYP2C9 inh | CYP2C19 inh
Cc1ccccc1-n1c(Cn2c(=O)sc3ccccc32)nnc1SC(C)C | x | x | n | n | x | x
O=C1c2ccccc2C(=O)N1CCc1nc2ccccc2c(=O)n1Cc1ccco1 | n | n | n | n | 80 | 93
Cc1nnc(SCC(=O)Nc2nsc(-c3ccccc3)n2)s1 | n | n | n | n | n | n
c1ccc(C2=Nn3c(nnc3-c3n[nH]c4c3CCC4)SC2)cc1 | n | n | n | n | n | n
CCC1Oc2ccc(C)cc2N(CC(=O)NCCN2CCCCCC2)C1=O (configuration not stated) | n | n | n | n | n | n
CC(C)NC(=O)c1cccc(C(F)(F)F)c1 | n | n | n | n | n | n
CCCn1c(SCC(=O)N2c3ccccc3CCc3ccccc32)nc2c1c(=O)n(C)c(=O)n2C | n | n | n | n | n | n
O=C(CNCC1CCCO1)N1CCCc2ccccc21 (configuration not stated) | n | n | n | n | n | n
COc1ccc2c(c1)c(C(O)CN1CCC3(CC1)OCCO3)c(C)n2C (configuration not stated) | n | n | n | n | n | n
O=C(Nc1ccc(N2CCN(C(=O)c3ccco3)CC2)cc1)c1cccc(F)c1 | n | n | n | n | n | n
COCCNC(=O)c1cc(-c2cccc(OC)c2)on1 | n | n | n | n | n | n
Cc1occc1C(=O)NNC(=O)NC12CC3CC(CC(C3)C1)C2 | n | n | n | n | n | n
Cc1cc(C)c(S(C)(=O)=O)c(S(=O)(=O)c2ccc(Cl)cc2)n1 | n | n | n | n | n | n
C=CCn1c(CCNC(=O)c2ccc(Cl)c(Cl)c2)nnc1SCCOc1ccc(OC)cc1 | n | n | n | n | 60.1 | n
Clc1ccc(Cl)c(OCCN2CCOCC2)c1 | n | n | n | n | n | n
Cc1cccc2cc(COC(=O)C3CCCCC3)c(=O)[nH]c12 | n | n | n | n | n | n
CC(=O)Nc1ccc(NCC(O)COc2ccccc2)cc1 (configuration not stated) | n | n | n | n | n | 56
CCn1cc(C(=O)Nc2ccc(C(=O)N3CCCC3)cc2)c(=O)c2ccc(C)nc21 | n | n | x | x | n | n
Fc1ccc(CSc2nnc(-c3cnccn3)n2Cc2ccco2)cc1 | n | n | n | n | 77 | 70
CCn1cc(/C=N/NS(=O)(=O)c2ccc(C)cc2)c(C)n1 | n | n | n | n | 83 | 88
COc1ccc(S(=O)(=O)Nc2cc(C)c(O)c(S(=O)(=O)c3ccccc3)c2)cc1 | n | n | n | n | 79 | 53
CCN1C(=O)CC(N2CCN(CC(=O)NC(C)C)CC2)C1=O (configuration not stated) | n | n | n | n | n | n
COc1ccccc1-c1c(C)nn2c(N3CCN(Cc4ccccc4)CC3)cc(C)nc12 | n | n | 30.2 | n | 52.0 | 56.6
CC(=O)Nc1cccc(NC(=O)c2cc3ccccc3o2)c1 | n | n | n | n | n | n
CCn1c(SCC(=O)NC2CCCCC2C)nnc1-c1ccc(OC)cc1 (configuration not stated) | n | n | n | n | 68 | 71
Cc1cccc(N2CCN(C(=O)c3ccc(Cl)c(S(=O)(=O)NCc4ccco4)c3)CC2)c1C | n | n | n | n | 75.9 | n
O=C(OCCN1CCOCC1)c1cccs1 | n | n | n | n | n | n
